Reference: PubChem BioAssay AID1645859 (Buhrlage Lab, Dana-Farber Cancer Institute and Novartis …, 2021)
About 95 (0.2%) of roughly 47,000 compounds were called active. What follows is part of a selection rich in actives, with near analogues and random picks from the rest. Unmarked numbers belong to inactive results. Rule as the data show it: active = inhibition above about 30%; inactive = the rest.

The compounds below were run against Ubiquitin carboxyl-terminal hydrolase isozyme L1 (Homo sapiens) (UniProt P09936) (assay: blocks human UCHL1 ubiquitin-rhodamine cleavage (AID 1645859)). Settings: purified UCHL1, Ub-rhodamine cleavage fluorescence; at 20 µM; active compounds read high.
Sequence of Ubiquitin carboxyl-terminal hydrolase isozyme L1 (Homo sapiens) (P09936 whole entry, looked up): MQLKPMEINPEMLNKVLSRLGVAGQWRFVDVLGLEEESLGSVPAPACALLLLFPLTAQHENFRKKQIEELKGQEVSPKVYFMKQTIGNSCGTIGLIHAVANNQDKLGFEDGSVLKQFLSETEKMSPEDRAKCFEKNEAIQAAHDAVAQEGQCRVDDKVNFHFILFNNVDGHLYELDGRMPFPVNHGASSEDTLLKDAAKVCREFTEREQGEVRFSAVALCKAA

| SMILES | inhibition [%] |
| --- | --- |
| Cc1nccn1-c1cccc(C2CCCN(c3ncccn3)C2)n1 (stereo unspecified) | -0.888 |
| O=C1COC2(CCN(C(=O)C3(c4ccccc4)CCOCC3)C2)CN1c1ccc(F)cc1 (stereo unspecified) | 2.68 |
| COc1cccc(C2NC(=O)c3c(sc4c3CCC(C)C4)N2)c1O (stereo unspecified) | -0.199 |
| CC(=O)c1cccc(NC(=O)CCN(c2cc(C)cc(C)c2)S(=O)(=O)c2ccc(Cl)cc2)c1 | 5.56 |
| O=C(CCc1nnc2ccc(N3CCCCC3)nn12)NCC1CCCO1 (stereo unspecified) | -1.95 |
| Cc1cccc(-c2nccnc2C2CCCN(C(=O)c3cnccn3)C2)c1 (stereo unspecified) | 5.49 |
| O=C(NCCc1ccccc1)c1ccc2c(=O)n(Cc3ccco3)c(=O)n(Cc3cccc([N+](=O)[O-])c3)c2c1 | 23 |
| CC(C)c1ccc(C2CC(=O)c3cn[nH]c3C2)cc1 (stereo unspecified) | 0.362 |
| CCc1cnc(N2CC[C@@H]3CN(CC)S(=O)(=O)[C@@H]3CC2)nc1 | 1.62 |
| COc1ccc(NC(=O)c2cccn3c(-c4ccc(F)cc4)nnc23)c(OC)c1 | -7.15 |
| O=C1CN2CC(c3ccccc3S2(=O)=O)N1Cc1ccccc1 (stereo unspecified) | -1.24 |
| CCCN1CCC(Nc2ncnc3scc(-c4ccccc4)c23)CC1 | -1.59 |
| Cc1ccc(C(=O)N2CCc3cc(-c4csc(NC(=O)CNc5ccccc5)n4)ccc32)cc1 | -0.728 |
| O=C(Nc1ccc2c(c1)CCC2)N1CCc2c(nc(-c3ccccc3)[nH]c2=O)C1 | -2.41 |
| O=C(N[C@@H]1CN(Cc2nccs2)[C@@H]2COC[C@@H]21)C1CCC1 | -3.31 |
| Cn1c(CCN2CCCC2)nc2cc(NS(=O)(=O)c3ccccc3)ccc21 | -2.94 |
| CCC(=O)c1c(-c2ccc(F)cc2)c2c3n(c(-c4ccc(Cl)c(Cl)c4)cn13)CCCC2 | 3.03 |
| COC(=O)C(C(C)C)N1CCc2c(C)nc3cc(C#N)nn3c21 (stereo unspecified) | -5.64 |
| Cc1nc(-c2cn(C(C)C)c3ncccc23)sc1C(=O)N1CCCC1 | 1.73 |
| Cc1cc(C)c(NC(=O)CCN2C(=O)c3cccnc3Sc3ccccc32)c(C)c1 | -0.793 |
| COCC(=O)N1CCN2C[C@H]1C(=O)NC[C@H]1O[C@@H](CC(=O)N[C@H]3C[C@@H](C2=O)N(Cc2ccc(OC(F)(F)F)cc2)C3)[C@H](O)[C@@H]1O | -6.2 |

| SMILES | inhibition [%] |
| --- | --- |
| Oc1cccc2nc3c(O)cccc3nc12 | 28.5 |
| CCn1c(=O)c2ccccc2n(Cc2nc(-c3ccc(C)cc3)no2)c1=O | -1.69 |
| Cc1cc(-c2cncnc2-c2ccc(CNC(=O)Cc3cc(F)ccc3F)cc2)on1 | 2.52 |
| Cc1ccc(CNC(=O)CCCn2c(=O)c3sccc3n(CC(=O)OCc3ccccc3)c2=O)cc1 | -0.426 |
| O=C(C1CCCN(S(=O)(=O)c2ccccc2)C1)N1CCN(CCc2ccccn2)CC1 (stereo unspecified) | -1.48 |
| COc1ccc(C(=O)N2CCCC(c3ccnc(=O)[nH]3)C2)cn1 (stereo unspecified) | -1.26 |
| CNC(=O)C1(C)CN(C(=O)c2ccc3ncccc3c2)CCO1 (stereo unspecified) | -0.883 |
| Cc1ccc(Cn2cc(-c3noc(-c4ccccn4)n3)nn2)cc1 | -0.677 |
| O=C(Cc1ccccc1)Nc1ccc(-c2nc3cnccc3o2)c(O)c1 | 0.256 |
| Cc1ccc(CNc2nc3nc(CN4CCc5ccccc5C4)cc(=O)n3[nH]2)cc1 | -0.288 |
| N#Cc1cnc2ccccc2c1N1CCC(C(=O)N2CCCCC2)CC1 | -2 |
| Cc1nc2ccccc2n1CC(O)c1ccccc1 (stereo unspecified) | -0.449 |
| CC(=O)OC(C)[C@]12C=C(C)[C@H]3[C@H](C)[C@@H](O[C@H]4CC[C@@H](O)[C@@H](C)O4)C4=CC(=O)C=C(N1C(=O)[C@@](C)(O)C2=O)[C@]43O (stereo partly specified) | -4.12 |
| CC(C)Cc1cc(-c2nn3c(-c4ccccc4Cl)nnc3s2)n[nH]1 | 5.44 |
| COc1ccc(CN=C2NS(=O)(=O)C(c3ccc(F)cc3)=C2C)cc1OC | -4.12 |
| C/C=C(\C)C(=O)O[C@@H]1C[C@@]2(C)CC[C@H](C(C)C)[C@@]2(O)CC[C@@]1(C)O | -2.54 |
| Cc1ccc(C(=O)N2CCN3Cc4ccccc4N(C)CC3C2)cc1 (stereo unspecified) | -155 |
| COCC(=O)N1CCCC2(COCCN(CCN(C)C)C2)C1 (stereo unspecified) | 0.844 |
| COCC(=O)N1CCC(n2c(-c3ccccc3OC)nc3ccccc32)CC1 | -2.92 |
| Cc1nc(C2CCCN2C(=O)c2ccccn2)nc2c1CCCN2Cc1ccccn1 (stereo unspecified) | -7.02 |
| CC(C(=O)Nc1ccccc1F)C1CCN(C(=O)Nc2ccccc2)CC1 (stereo unspecified) | 0.962 |

| SMILES | inhibition [%] |
| --- | --- |
| CC(C)c1cc(N2CCCCC2)nc(-c2ccccn2)n1 | -3.77 |
| O=C(c1cc2occc2c(Nc2ccc(F)cc2)n1)N1CCN(C(=O)c2ccco2)CC1 | 3.68 |
| O=C(c1cn(-c2cc(-c3nc(C4CC4)no3)ccn2)cn1)N1CCCCCC1 | -3.62 |
| O=C(CCc1ccncc1)N(Cc1ccc2c(c1)OCO2)C1CCCCC1 | -0.303 |
| Cc1nnc(OCC(=O)Nc2ccc(OC(F)(F)F)cc2)c2ccccc12 | 8.69 |
| Cc1nnc(-c2c(C)[nH]c(C)c2S(=O)(=O)NCc2ccccc2)o1 | -1.69 |
| O=C(Cn1cc(SCc2cccc(F)c2)c2ccccc21)N1CCCCCC1 | 7.23 |
| C=C1CCC2[C@](C)(CCC[C@]2(C)C(=O)OC)[C@H]1CCc1ccoc1/C=C/C(=O)O (stereo partly specified) | 9.97 |
| Cc1nc(N(C)Cc2ccccc2)c2c3c(sc2n1)CCCC3 | -6.54 |
| Cn1c(=O)c2c(-c3ccc(C(C)(C)C)cc3)n(-c3ccccc3Cl)cc2n(C)c1=O | 3.67 |
| Cc1ccc(CNC(=O)c2cc(=O)nc3sc(N4CCCC(C)C4)nn23)cc1 (stereo unspecified) | 0.655 |
| Cc1ccc(CN2C[C@H]3C[C@H](C(=O)NC(C)C)[C@@H](C2)O3)o1 | 2.08 |
| COc1ccc(C2c3cccn3CCN2C(=O)Nc2cccs2)cc1 (stereo unspecified) | -66.3 |
| COc1ccccc1C(=O)NCC(c1ccc2c(c1)CCCN2C)N1CCCC1 (stereo unspecified) | -73.4 |
| COc1ccc(C(Nc2ccc(S(=O)(=O)NCC3CCCO3)cc2)C(=O)NCC2CCCO2)cc1 (stereo unspecified) | 1.49 |
| O=C(Nc1nc2nc(-c3ccccc3)cc(=O)n2[nH]1)C1CCCCC1 | 4.88 |
| O=C(C1CCN(c2nc3cccnc3s2)CC1)N1CCN(c2ncccn2)CC1 | 5.79 |
| COc1ccc(C(NC(=O)CN(C)Cc2ccc3c(c2)OCO3)c2ccccc2)cc1 (stereo unspecified) | 6.51 |
| Cc1ccc(CS(=O)(=O)c2cn(CC(=O)NCc3cccnc3)c3ccccc23)cc1 | 1.32 |
